Mtb bLac sens: beta-lactam sensitization of Mtb H37Rv. M. tuberculosis H37Rv growth with meropenem, percent inhibition. inhibition, % at 25 µM. 0.27% of 330,000 active. AID 434955; call rule not given here;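 also: growth measured after seven days incubation then overnight dye step; 0% = bacteria only wells and 100% = bacteria with antibiotic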
PriA SSB inh: K. pneumoniae PriA-SSBct interaction inhibition. AlphaScreen SSBct-PriA binding, biotinylated peptide. inhibition, % at 33 µM. 0.6% of 430,000 active; in the data active = inhibition mostly above about 37%, no sharp cut-off; inactive = mostly below about 20%;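 also: plate controls were negative control peptide for no effect and reference peptide for full effect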
GDH-TPI counter-1: inhibits GDH-TPI coupling enzymes, artifact for Mtb FBA screen. GDH-TPI coupled enzyme counterscreen, NADH absorbance. inhibition, % at 4.8 µM. 1.2% of 360,000 active. AID 588335; in the data active = inhibition above about 30%;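 also: 0% = DMSO wells and 100% = wells lacking the enzyme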
UGM FP inh: blocks M. tuberculosis UGM enzyme; purified UGM, fluorescence polarization probe displacement; 0.06% of 320,000 active; inhibition, % at 10 µM; P9WIQ1; in the data active = inhibition above about 10%, passing the limit was not always enough
Rv3671c inh: Rv3671c (M. tuberculosis) protease inhibition; P9WHR9; inhibition, % at 5.96 µM; 0.048% of 320,000 active; in the data active = inhibition above about 38%;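 also: extracellular domain of Rv3671c used as enzyme; 0% = enzyme with DMSO and 100% = no enzyme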
FBA Mtb inh: inhibitors of M. tuberculosis fructose-bisphosphate aldolase. purified M. tuberculosis FBA, fluorescence read-out. AID 588726. 2.3% of 360,000 active. P9WQA3. inhibition, % at 1 µM;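 also: 0% = vehicle and 100% = reference inhibitor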
Target sequence (P9WQA3 whole entry, looked up): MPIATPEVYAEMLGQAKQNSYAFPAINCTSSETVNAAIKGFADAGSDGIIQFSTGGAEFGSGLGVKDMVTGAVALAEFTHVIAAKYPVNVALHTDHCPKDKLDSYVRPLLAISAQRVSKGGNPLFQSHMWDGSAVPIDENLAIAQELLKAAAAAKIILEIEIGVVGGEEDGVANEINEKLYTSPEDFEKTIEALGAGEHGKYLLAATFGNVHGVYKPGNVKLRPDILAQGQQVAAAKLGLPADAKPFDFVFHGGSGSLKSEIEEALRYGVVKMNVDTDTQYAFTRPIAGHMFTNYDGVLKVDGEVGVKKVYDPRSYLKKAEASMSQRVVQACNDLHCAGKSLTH
Mtb FBA inh conf: Mtb FBA inhibition, confirmed; shares compounds with FBA Mtb inh; purified M. tuberculosis FBA, fluorescence read-out; inhibition, % at 1 µM; 78% of 5,600 active;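 also: 0% = vehicle wells and 100% = reference inhibitor wells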
GDH-TPI counter-2: GDH-TPI inhibition counter-screen for FBA inhibitors; 81% of 5,600 active; inhibition, % at 1 µM; GDH-TPI coupled enzyme counterscreen, fluorescence; shares compounds with FBA Mtb inh; in the data active = inhibition above about 10%
GDH-TPI dose: counter-screen for M. tuberculosis FBA inhibitors: GDH-TPI dose response; AID 652145; GDH-TPI coupled enzyme assay, fluorescence, artifact counterscreen; 79% of 170 active; shares compounds with FBA Mtb inh; IC50, µM; call rule not given here
* hit, by the source's call; ? = inconclusive; / = not tested or not shown; + = active, no number. A selection: hits, their analogues and other compounds. The true share with any hit is near 3.2%. Rule as the data show it, unless noted: active = inhibition above about 27%; inactive = the rest.

SMILES	Mtb bLac sens	PriA SSB inh	GDH-TPI counter-1	UGM FP inh	Rv3671c inh	FBA Mtb inh	Mtb FBA inh conf	GDH-TPI counter-2	others
CCOC(=O)c1c(NC(=O)C2C3C=CC(C3)C2C(=O)O)sc2c1CC(C)CC2 (stereo not drawn)	-3	6	15	4	6	35*	58*	51*
CCOc1ccc(-c2cc(C(=O)NCCCN3CCN(CC)CC3)c3ccccc3n2)cc1	-14	-17	22	-1	-2	46*	61*	48*
COc1cc(C#Cc2c(-c3cncn3C)n(C)c3ccc(-c4ccc5cc[nH]c5c4)cc23)cc(OC)c1	97	33	23	1	-10	35*	56*	46*
O=C(c1ccoc1)N1CCN(c2cc(-c3ccccc3)nc3cc(-c4ccccc4)nn23)CC1	/	/	5	/	/	39*	64*	60*
Cc1oc2cc(O)ccc2c(=O)c1Oc1ccccc1Br	5	2	18	0	6	96*	6	-1
CCCc1cc(=O)oc2cc(C)cc(OCC(=O)Nc3ccccn3)c12	-4	-3	3	2	-1	23	/	/
Cc1ccc2nc(-c3ccc(NC(=O)C4CCC(C(=O)O)C4)cc3)sc2c1 (stereo not drawn)	/	-10	/	/	/	/	/	/
Cc1cc(Cl)ccc1OCC(=O)N/N=C\c1ccccc1O	/	-11	/	/	/	/	/	/
COc1cc2nc(Nc3ccc(C)c(C)c3)nc(N)c2cc1OC	98	18	-6	-1	22	5	/	/
O=C(NC1CCCN(Cc2ccc(Cl)cc2)C1)c1cnc2ccccn2c1=O (stereo not drawn)	6	4	24	2	-2	55*	118*	82*
Cc1cc(C(=O)N/N=C/c2c(CO)cnc(C)c2O)c2ccccc2n1	-4	/	10	2	4	-3	/	/
COc1cccc(-c2nc(-c3ccc4c(c3)-c3ccccc3S4(=O)=O)c(-c3ccccc3)[nH]2)c1OC	63	-4	19	1	-18	31*	-3	-3
COc1ccc(-c2nn(-c3ccccc3)cc2N)cc1	1	8	6	0	-6	93*	+	+
CN(C)c1ccc(/C=N\NC(=O)CCCOc2ccc(Cl)cc2Cl)cc1	/	-7	/	/	/	/	/	/
COc1ccccc1C1SCCN1S(=O)(=O)c1ccc2cccc3c2c1CC3 (stereo not drawn)	/	-4	/	/	/	/	/	/
CCN(Cc1ccccc1)S(=O)(=O)c1cc2[nH]c(=O)c(=O)[nH]c2cc1C	?	-10	20	-1	-5	28*	155*	111*
O=C(NC1CCN(c2ccc(C(F)(F)F)cn2)C1)c1cc(-c2cccs2)[nH]n1 (stereo not drawn)	/	8	/	/	/	/	/	/
COc1ccc(OC)c(NC(=O)c2ccc(OC)c(OC)c2)c1	/	-10	/	/	/	/	/	/
Cc1ccccc1Nc1ccc(S(=O)(=O)N2CCOCC2)cc1[N+](=O)[O-]	-2	-5	5	1	0	-5	/	/
CSc1nc2nccc(-c3ccc(Oc4ccccc4)cc3)n2n1	66	1	20	1	-2	4	/	/
Cc1ncc(C(=O)O)c(C(=O)O)c1N	9	-4	6	-1	1	34*	19	15*
Cc1ccc(C2=CC(c3ccc(C)cc3)n3ncnc3N2)cc1 (stereo not drawn)	46	-6	13	2	-16	35*	119*	95*
N#Cc1c(-c2ccco2)cc(-c2ccccc2)[nH]c1=O	-9	7	15	3	0	78*	80*	68*
CCc1nnc(NC(=O)C2CCN(S(=O)(=O)Cc3ccccc3)CC2)s1	-8	4	1	0	2	35*	86*	69*
FC(F)(F)c1cc(-c2ccccc2)nc(SCc2nc3ccccc3[nH]2)n1	/	3	/	/	/	/	/	/
SMILES	Mtb bLac sens	PriA SSB inh	GDH-TPI counter-1	UGM FP inh	Rv3671c inh	FBA Mtb inh	Mtb FBA inh conf	GDH-TPI counter-2	others
c1ccc(-c2nc(-c3ccccn3)no2)cc1	2	3	6	-3	-4	2	/	/
CCCc1cc(=O)oc2cc(C)cc(OCC(=O)N3C[C@H]4C[C@@H](C3)c3cccc(=O)n3C4)c12	/	/	10	/	/	42*	167*	127*
Cc1cccc(C(C)C)c1NC(=O)COC(=O)COc1ccc2c(C)cc(=O)oc2c1	1	8	5	-3	-16	30*	8	0
Cn1nnc2c(NCc3ccco3)nccc21	-4	3	-3	3	-2	64*	53*	43*
COc1cccc(-c2cc3nc(-c4ccccc4)cc(N4CCN(C(=O)c5ccoc5)CC4)n3n2)c1	/	/	-3	/	/	62*	151*	102*
O=C(COC(=O)C12CC3CC(CC(Br)(C3)C1)C2)Nc1cccnc1Cl	-1	-1	15	1	-4	32*	59*	49*
COc1ccccc1[C@@H]1C(c2cccc(Cl)c2)=NN(c2ccccc2)[C@H]1C(=O)N1CCOC1=O	2	-63	11	5	-4	10	/	/
COc1ccc(C(O)=C2C(=O)C(=O)N(Cc3ccco3)C2c2cc(OC)ccc2OC)cc1 (stereo not drawn)	/	2	/	/	/	/	/	/
CN(C)Cc1c(O)ccc2c(=O)c(-c3ccc(Cl)cc3)coc12	1	3	21	0	-4	46*	43*	30*
COCCCNC(=O)CSc1nc2c(sc(=S)n2-c2cc(Cl)ccc2OC)c(=O)[nH]1	-7	-5	29	1	-3	-1	/	/
Cc1ccc(C)c(C(O)=C2C(=O)C(=O)N(CCN3CCOCC3)C2c2ccco2)c1 (stereo not drawn)	/	6	/	/	/	/	/	/
N#Cc1cc(-c2ccccc2)oc1N=Cc1ccccc1O	/	-17	/	/	/	/	/	/
NC(=O)c1cccc2cc3ccccc3cc12	1	-4	4	4	-11	37*	9	6
COc1ccc(-c2nc(CCl)cs2)cc1	0	-8	-12	0	12	3	/	/
CC1(C)CC(=O)C(C=Nc2ccc(O)cc2)=C(O)C1	-8	-2	14	1	-1	-3	/	/
CSc1ccc(/C=C/C(=O)OCC(=O)NC2CC2)cc1	1	3	25	-4	1	46*	95*	68*
N#CC1=C2SC=C(c3ccc(Br)cc3)N2CCCC1=O	-2	-3	3	0	-14	-1	/	/
C=CCn1c(NC(=O)c2ccc(Br)o2)c(S(=O)(=O)c2ccccc2)c2nc3ccccc3nc21	-3	1	1	2	-102	50*	52*	47*
Cc1csc(NC(=O)CSc2nnc3[nH]c(=O)c(C)c(C)n23)n1	/	-14	/	/	/	/	/	/
CCc1nccc2c1[nH]c1ccccc12	1	-10	8	6	-2	81*	+	161*
Cc1ccc2[nH]c(C(=O)N3CCCCC3)cc2c1	6	-1	3	-1	-1	3	/	/
O=C(NCCCN1CCOCC1)c1cc(-c2ccccc2)nc2ccccc12	-2	-1	8	-1	2	2	/	/
CCn1c(=O)c2cc(C(=O)N3CCOCC3)sc2c2ccccc21	56	0	29	-1	0	17	/	/

Source: PubChem BioAssay (several laboratories)
